Source: PubChem BioAssay (several laboratories)
M1 antag – antagonists of human M1 muscarinic receptor | actives 1.3% (n = 360,000) | P11229 | AID 588852 | inhibition, % at 3 µM | CHO-K1 hM1, Fluo-8 calcium fluorescence, ACh EC80 antagonist;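 active = percent inhibition above its own plate's cutoff, namely the mean of that plate's compound wells plus 3 SD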;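 note: peak over basal fluorescence ratio during 140 s after agonist addition; 0% = ACh EC80 plus DMSO and 100% = DMSO alone without agonist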
Target sequence (P11229 whole entry, looked up): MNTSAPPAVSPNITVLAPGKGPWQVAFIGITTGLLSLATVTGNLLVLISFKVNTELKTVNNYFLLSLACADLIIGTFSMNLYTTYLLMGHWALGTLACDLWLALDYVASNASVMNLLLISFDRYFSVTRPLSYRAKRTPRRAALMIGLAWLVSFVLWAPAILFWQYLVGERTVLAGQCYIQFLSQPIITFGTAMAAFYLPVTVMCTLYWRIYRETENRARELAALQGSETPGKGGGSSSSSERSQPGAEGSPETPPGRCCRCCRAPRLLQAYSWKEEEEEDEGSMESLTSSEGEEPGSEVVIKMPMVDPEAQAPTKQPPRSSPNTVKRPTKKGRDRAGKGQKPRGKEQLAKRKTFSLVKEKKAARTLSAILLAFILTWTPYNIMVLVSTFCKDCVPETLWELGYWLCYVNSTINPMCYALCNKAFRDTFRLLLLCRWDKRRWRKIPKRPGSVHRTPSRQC
CHRM1 PAM – positive allosteric modulators of human M1 muscarinic receptor. actives 0.088% (n = 360,000). AID 588819. activation, % at 3 µM. CHO-K1 hM1, Fluo-8 calcium fluorescence, ACh EC20; 0% = ACh EC20, 100% = maximal ACh. P11229; in the data active = activation above about 19%, passing the limit was not always enough
CHRM1 agonist – human M1 muscarinic receptor agonism; P11229; CHO-K1 hM1, Fluo-8 calcium fluorescence, agonist mode; 0% DMSO, 100% acetylcholine EC100; activation, % at 3 µM; actives 0.33% (n = 360,000); AID 588814;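 active = activation above the run's mean compound activation plus 3 SD, cut at about 16% in these data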;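 note: peak over basal fluorescence ratio within a 140 s kinetic read after compound addition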
Myeloid diff MLP – compounds promoting myeloid differentiation; ER-HoxA9 myeloid progenitors, lysozyme-GFP differentiation, flow cytometry; calls only at 10 µM; actives 1% (n = 360,000);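 active = normalized GFP-positive differentiation at or above the plate's own cutoff, the solvent-only control mean plus 3 SD; inconclusive = no clear call, values can overlap the other calls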;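 note: cells exposed to compound for four days before flow analysis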
SKN-1 block – C. elegans SKN-1 inhibition | C. elegans VP596 Pgst-4::GFP/RFP ratio, acrylamide-induced, 24 h | inhibition, % at 21.8 µM | actives 0.49% (n = 360,000);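 active = interference check ratio from 0.5 to 1.5 plus GFP to RFP signal ratio inhibition reaching or exceeding a fixed threshold, cut at about 30% in these data, passing the limit was not always enough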
ATG4B inhibitor – inhibitors of human ATG4B cysteine protease. Q9Y4P1. actives 0.51% (n = 340,000). ATG4B cleavage of LC3-PLA2, NBD-HPC fluorescence, 1 h. inhibition, % at 8.33 µM; in the data active = inhibition above about 40%
ATG4B confirm – ATG4B (human) inhibition, single-dose confirmed; AID 504757; inhibition, % at 8.33 µM; ATG4B protease fluorescent substrate cleavage assay; shares compounds with ATG4B inhibitor; actives 92% (n = 320); in the data active = inhibition above about 39%
PLA2 counter – PLA2 (human) inhibition in ATG4B counter-screen; shares compounds with ATG4B inhibitor; actives 66% (n = 1,600); AID 588402; inhibition, % at 8.33 µM; purified PLA2, NBD-C6-HPC fluorescence, 45 min; in the data active = inhibition above about 50%
Target sequence (P04054 whole entry, looked up): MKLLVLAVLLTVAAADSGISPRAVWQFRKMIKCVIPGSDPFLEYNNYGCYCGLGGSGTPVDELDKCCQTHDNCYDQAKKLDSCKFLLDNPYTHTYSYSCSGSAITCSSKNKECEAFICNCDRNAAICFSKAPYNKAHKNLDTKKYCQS
Myeloid diff – myeloid differentiation induction | shares compounds with Myeloid diff MLP | ER-HoxA9 myeloid progenitors, GFP/Mac1 double-positive flow | calls only | actives 2% (n = 2,300) | AID 651706;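 active = share of green or green-and-red cells above 9 and 9% in run 1 or 4 and 3% in run 2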
GFP autofluor – compound fluorescence in myeloid differentiation counter-screen; AID 651707; ER-HoxA9 myeloid progenitors, no estrogen, GFP autofluorescence flow cytometry; vehicle wells 0%, positive control 100%; fluorescence response, % (concentration not given with the values); actives 7.4% (n = 2,300); shares compounds with Myeloid diff MLP;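 active = over 5% cells positive for green fluorescent reporter, or over 2% positive for both it and APC stain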;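 note: range taken on the double positive population between DMSO and positive control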
Active calls of the source: *; i = inactive; ? = inconclusive; . = no result shown; + = active, no number; ! = a repeat was not active. Hits are enriched below; roughly 3.5% of the tested compounds scored in any of these assays.

SMILES	M1 antag	CHRM1 PAM	CHRM1 agonist	Myeloid diff MLP	SKN-1 block	ATG4B inhibitor	Myeloid diff	GFP autofluor	others
CN/C=C(/Cl)P(=O)(OC(C)C)OC(C)C	-11	17	-1	i	3	1	.	.
CCOc1ccc(-n2c(-c3cccs3)nc3ccccc3c2=O)cc1	-2	2	-5	i	14	49*	.	.	PLA2 counter=52*
COC(=O)C1=C(c2ccc(F)cc2OCc2ccccc2)C[C@@H]2CC[C@H]1N2C(=O)NCc1ccccc1Cl	11	-6	-4	+	8	43*	.	.	PLA2 counter=62*
CCOC(=O)[C@]12Cc3ccccc3[C@H]1N(CCC(=O)OC)C(=O)c1ccccc12	.	.	.	+	-8	.	i	0
C=CCn1c(O)c(/C=C/C=Nc2ccccc2)c(=O)[nH]c1=O	2	0	-6	i	23	-2	.	.
Cc1ncoc1C(=O)NCC1=C(c2ccc(S(C)(=O)=O)cc2)C[C@@H]2CC[C@H]1N2Cc1ccco1	-19	8	-7	i	6	.	.	.
CCCCOc1nc2ccccc2c(=O)n1-c1ccccc1	4	-1	-9	i	10	41*	.	.	PLA2 counter=49
COc1ccc(-n2c(O)c(/C=C/C=Nc3ccccc3)c(=O)[nH]c2=O)cc1	17	-11	22*	i	-3	-21	i	97*
O=C(Nc1cccc(OC(=O)N2CCCCC2)c1)N1CCCCC1	-12	7	-1	i	-11	9	i	0
C[C@@H]1CN([C@@H](C)CO)C(=O)CCCn2cc(nn2)CO[C@H]1CN(C)C(=O)Oc1ccc2ccccc2c1	-22	9	-6	i	-9	.	.	.
O=c1[nH]c2ccccc2n1C1CCN(Cc2ccc(-c3nc4ccc(F)cc4nc3-c3ccccc3)cc2)CC1	.	.	.	+	2	.	i	1
CCCCCCC[n+]1ccc(-c2cc[n+](CCCCCCC)cc2)cc1	18	-14	-9	i	-11	9	.	.
O=C(O)C1C2CCC(O2)C1C(=O)Nc1cccc(Br)c1 (stereo not given)	-4	0	-2	i	-5	-1	.	.
Cn1ccnc1P(=S)(c1nccn1C)c1nccn1C	-3	16	12	+	-15	4	i	0
O=C1NC(=O)N(Cc2ccc(F)cc2)C(=O)/C1=C\c1ccc(N2CCCC2)cc1	5	-6	-5	+	39*	-1	i	0
Cc1cc(N2C(=O)C3CCCN3C2c2sccc2C)no1 (stereo not given)	-3	2	-5	i	3	-6	.	.
COc1ccc(OCC#CCN2CCCCCC2)cc1	7	-16	-10	i	0	8	.	.
COc1ccc(OC(=O)N(C)C[C@@H]2OCc3cnnn3CCCC(=O)N([C@@H](C)CO)C[C@@H]2C)cc1	-2	-1	-2	i	-13	.	i	0
CC1=CC2OC3CC4OC(=O)C=CC=CC(=O)OCCC(C)C(O)C(=O)OCC2(CC1O)C4(C)C31CO1 (stereo not given)	-4	-7	-2	?	19	0	.	.
CCCNC(=O)N1[C@H]2CC[C@@H]1C(C(=O)OC)=C(c1ccc3ccccc3c1)C2	3	-3	-7	i	1	-1	i	0
C[C@@H]1C(=O)O[C@H]2[C@H](O)[C@]34[C@@H]5OC(=O)[C@]3(OC3OC(=O)[C@H](O)C34[C@H](C(C)(C)C)[C@@H]5O)[C@@]12O (stereo not given in full)	-19	4	2	i	-8	4	.	.
CCCCCCCCCCCCCCCC[n+]1ccccc1	.	.	.	?	18	59*!	.	.	ATG4B confirm=39*;PLA2 counter=38
Cc1cccc(-n2c(-c3cccs3)nc3ccccc3c2=O)c1	-5	-4	-10	i	3	49*	.	.	ATG4B confirm=58*;PLA2 counter=46
CCOC(=O)c1c(NC(=O)c2c(N)n(CCCOC)c3nc4ccccc4nc23)sc2c1CCCC2	6	-6	-3	i	8	-12	i	2
O=C(CCC(=O)N1C[C@H]2C[C@@H](C1)c1cccc(=O)n1C2)NCc1ccc(F)cc1	-5	1	-1	i	-1	3	.	.
SMILES	M1 antag	CHRM1 PAM	CHRM1 agonist	Myeloid diff MLP	SKN-1 block	ATG4B inhibitor	Myeloid diff	GFP autofluor	others
COc1ccc(-n2c(-c3ccc(C)cc3)nc3ccccc3c2=O)cc1	5	0	-7	i	1	24	.	.
CSc1nnc(OC(=O)N(C)C)n1-c1ccc(Cl)cc1	9	-2	-2	i	2	3	.	.
COC(=O)C1=C(c2cc3ccccc3s2)C[C@@H]2CC[C@H]1N2C(=O)N1CCCC1	10	-2	-8	i	-17	-4	.	.
C(=NN1CCCCCC1)c1c[nH]c2ccccc12	18	-9	-3	i	15	-3	.	.
ClCCN(CCCl)c1ccc(C2=NCCc3ccccc32)cc1	9	-16	-6	i	16	40*	.	.	PLA2 counter=57*
CCn1nc(/C=C/c2ccccc2)nc2c(=O)n(C)c(=O)nc1-2	11	4	-3	?	-3	87*	.	.	ATG4B confirm=24;PLA2 counter=9
CC(C)C[C@@H]1COc2cc(N3CCN(C)CC3)ccc2S(=O)(=O)N1	.	.	.	i	-2	.	.	.
Clc1cccc(Cl)c1CN1CCN(c2ccccc2)CC1	-13	5	-7	i	2	-2	.	.
Cc1ccc(Cn2cc(C=O)c(-c3ccc(C)cc3)n2)cc1	-2	4	-6	i	17	63*	.	.	PLA2 counter=60*
Cc1cc(C)cc(N2C(=O)NC(=O)/C(=C\c3cccn3-c3ccc(Cl)cc3)C2=O)c1	-13	8	1	i	-5	-9	i	0
COc1ccc(C(=O)C2CCCN(Cc3cnc(C)s3)C2)cc1OC (stereo not given)	5	-10	-10	i	4	-9	.	.
Cc1cc(OCC(=O)NCC(O)c2ccccc2)c2c3c(c(=O)oc2c1)CCCC3 (stereo not given)	-1	1	0	i	-5	52*	.	.	PLA2 counter=55*
